# According to PubChem BioAssay (NCATS):
# Records with an inconclusive call do not appear. Where a call stands in place of a potency, no number is given. Calls of active or inactive are those of the source. Calls come from the whole dose curve; as a rule, active = well fitted inhibition curve with a large enough effect; inconclusive = small, poorly fitted or top-dose-only effect; inactive = flat fitted curve, though single readings scatter.
# Tested on: DIV17
# Experiment: qHTS profiling for inhibitors of Plasmodium falciparum proliferation (AID 504749); note: nearly all actives have a fitted effect of over 60% in size
# Settings: P. falciparum in erythrocytes, SYBR Green DNA, 72 h; series mostly up to 28.7 µM
# How it was run: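 Parasite proliferation within erythrocytes, 72 h exposure. Endpoint: SYBR Green I fluorescence after overnight lysis at room temperature. Controls: 0.29 uM artemisinin, DMSO.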
# Potency is the fitted concentration of half-maximal effect.
row,SMILES,Potency
1,O=[N+]([O-])c1ccccc1,inactive
2,O=C1CC[C@@]2(O)C3Cc4ccc(O)c5c4C2(CCN3CC2CC2)[C@H]1O5 (stereo partly drawn),inactive
3,O=C/C=C/c1ccccc1,inactive
4,CCNC(C)Cc1cccc(C(F)(F)F)c1 (stereo not drawn),inactive
5,CC1CCC(C(C)C)C(OC(=O)c2ccccc2N)C1 (stereo not drawn),inactive
6,c1csc(C2(N3CCCCC3)CCCCC2)c1,inactive
7,c1ccc(C2(N3CCCC3)CCCCC2)cc1,15.1 µM (active)
8,N#CC(C#N)=Cc1cc(O)c(O)c(O)c1,10.7 µM (active)
9,F/C(COc1ccc2c(c1)[nH]c1ccccc12)=C1/CN2CCC1CC2,6.75 µM (active)
10,Oc1cccc[c]1[Hg][Cl],5.36 µM (active)
11,ClC1C(Cl)C(Cl)C(Cl)C(Cl)C1Cl (stereo not drawn),inactive
12,CCCCCCCCCC(=O)O[C@H]1CC[C@H]2[C@@H]3CCC4=CC(=O)CC[C@]4(C)[C@H]3CC[C@]12C,inactive
13,OC(c1ccccc1)(c1ccccc1)C1CN2CCC1CC2 (stereo not drawn),3.79 µM (active)
14,CC(C)Nc1ccc(Nc2ccccc2)cc1,13.5 µM (active)
15,c1ccc2cc(CC3=NCCN3)ccc2c1,inactive
16,C[C@@H](Cc1ccccc1)NCCC(c1ccccc1)c1ccccc1,2.56 µM (active)
17,CN1CCCC(=C(c2cccs2)c2cccs2)C1,6.75 µM (active)
18,CN1[C@@H]2CC[C@H]1CC(OC1c3ccccc3CCc3ccccc31)C2 (stereo partly drawn),1.81 µM (active)
